Compound activity from PubChem BioAssay.
BAZ2B block – blocks human BAZ2B. AlphaScreen BAZ2B-H3K14Ac peptide displacement. Potency, µM (highest dose often 114 µM), hits mostly inhibitors. AID 504333. actives 4.4% (n = 360,000). Q9UIF8; also: nearly all actives have a fitted effect of over 60% in size
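AlphaScreen displacement of biotin-H3(5-23)K14Ac peptide (50 nM final) from BAZ2B (50 nM final) in PBS pH 7.4, 0.01% Tween-20; complex preformed 30 min RT, then compounds (top 110 uM) 30 min RT, beads 20 min dark.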
Six1-Eya2 blk – inhibitors of human Six1/Eya2 interaction | actives 0.56% (n = 360,000) | Q15475+O00167 | AID 651725 | AlphaScreen GST-Six1/His-Eya2 binding, biochemical; hits give low values | activity change, % (concentration not given with the values); in the data active = activity change below about -65%; inconclusive = mostly about -30% to -63%
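Homogeneous AlphaScreen proximity assay pairing GST-Six1 with His-tagged Eya2 (added as 5X mix: 250 nM and 500 nM) in 50 mM Tris pH 8.0, 300 mM NaCl, 1 mM TCEP. Glutathione donor and nickel acceptor beads; 1 h, 37 °C, dark.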
JMJD2A Tudor inh – JMJD2A Tudor domain (human) inhibition. O75164. AlphaScreen JMJD2A-Tudor / H3K4me3 peptide binding. Potency, µM (doses to about 114 µM), most hits filed as inhibitors. actives 4.4% (n = 390,000). AID 504339; also: nearly all actives have a fitted effect of over 50% in size
G9a block – blocks human histone lysine methyltransferase G9a. Potency, µM (series often up to 102 µM), most hits filed as inhibitors. actives 8.8% (n = 350,000). G9a H3K9 monomethylation, AlphaScreen, 2 h; also: nearly all actives have a fitted effect of over 75% in size
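G9a (20 nM) preincubated 15 min RT with compounds, then 500 nM biotinylated H3K9 peptide and 20 uM SAM added; 2 h RT reaction. Monomethyl-H3K9 product detected by AlphaScreen with anti-H3K9me1 antibody, streptavidin donor and anti-rabbit IgG acceptor beads.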
HP1b chromo inh – blocks HP1-beta chromodomain binding to methylated histone tails; P83916; AlphaScreen HP1-beta / biotin-H3K9me3 peptide binding; Potency, µM (series often up to 114 µM), hits mostly inhibitors; actives 0.56% (n = 390,000); also: nearly all actives have a fitted effect of over 70% in size
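AlphaScreen: HP1-beta (50 nM) preformed 30 min with biotin-H3(1-18)K9me3 peptide (50 nM) in PBS pH 7.4, 0.01% Tween-20. Compound added for 30 min at RT, then streptavidin donor/nickel chelate acceptor beads (10 ug/mL) for 30 min.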
CtBP-E1A inh – blocks the CtBP interaction with E1A. AID 651724. activity change, % (no concentration beside the values). actives 0.49% (n = 340,000). AlphaScreen GST-E1A/His-CtBP binding, 1536-well; hits give low values; in the data active = activity change below about -65%; inconclusive = mostly about -30% to -63%
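GST-E1A and His-tagged CtBP (125 nM each as 5X stock) were preincubated with pin-transferred compound for 2 h at 37 °C in the dark, then glutathione donor and nickel acceptor beads were added for 1 h before AlphaScreen reading.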
Numbers stand for hits; 0 = inactive; ? = inconclusive; - = not tested or not shown; [ ] = remark or other dose. Shown are actives, neighbours in structure and some others; about 10% of the full set was active somewhere. Unless noted, calls follow the shape of the dose curve; as a rule, active = well fitted inhibition curve with a large enough effect; inconclusive = small, poorly fitted or top-dose-only effect; inactive = no such curve, though single readings can be large or run the other way.

SMILES	BAZ2B block	Six1-Eya2 blk	JMJD2A Tudor inh	G9a block	HP1b chromo inh	CtBP-E1A inh
COc1ccc(NC(=O)/C(C#N)=C\c2ccc(-c3cc(C(=O)O)ccc3C)o2)cc1	56µM	?	?	25µM	0	?
COc1ccc(OC)c(N/C(C)=C/C(=O)c2ccncc2)c1	?	0	?	39.8µM	0	0
CN1CCN(CCC(=O)Nc2ccc(Cl)cc2)CC1	0	-	0	11µM	0	-
COc1ccc(-c2n[nH]c(=S)n2N)c(OC)c1	-	0	7.1µM	6.3µM	?	-
O=C(NCc1ccco1)c1ccc(-c2ccccc2Cl)o1	?	0	0	56.2µM	0	0
COc1ccc(CN2CCCN(CC(=O)Nc3ccc4c(c3)OCCO4)S2(=O)=O)cc1	0	-	0	0[12.7 µM]	0	-
Cc1ccc(C(c2nnnn2CC2CCCO2)N2CCN(C(=O)c3ccco3)CC2)cc1 (stereo unspecified)	0	0	0	0	0	0
CC(C)N(C(=O)CN1C(=O)C(=O)c2ccccc21)c1ccccc1	0	0	0	0	0	0
COc1cccc(/C=N/n2c(-c3cccs3)n[nH]c2=S)c1	?	0	50.1µM	?	0	0
CC(C)Sc1nc(-c2ccccc2)cc(=O)[nH]1	0	0	0	35µM	0	0
Cc1ccc2nc3sc(C(=O)N4CCOCC4)c(N)c3cc2c1	0	0	?	14µM	0	0
CN(CCOc1ccccc1)Cc1ccccc1	-	0	-	-	-	0
Cc1ccc(OCCN2C(=O)S/C(=C\c3ccc(C)o3)C2=O)cc1	?	0	0	32µM	0	0
NC1=NC(S)C2N=CN=C2N1 (stereo unspecified)	-	-	-	25µM	-	-
CCOC1=C(C#N)CC2(CC1)c1ccccc1-c1ccccc12	-	0	0	-	0	0
CCOc1ccc(CCNC(=O)c2nnc(Cc3ccc(Cl)cc3Cl)o2)cc1OCC	0	-	0	0	0	-
O=S(=O)(c1ccc(S(=O)(=O)N(Cc2ccccc2)Cc2ccco2)cc1)N1CCCC1	-	0	0	-	0	0
COC(=O)CNC(=O)c1ccc(NS(=O)(=O)c2cc([N+](=O)[O-])ccc2Cl)cc1	0	0	0	56µM	0	0
Cc1ccc(-c2nc(S(=O)(=O)c3ccc(C)cc3)c(SCC(=O)Nc3ccc(F)cc3)o2)cc1	0	-	0	0	0	-
CCc1ccc(C2CC(=O)Oc3c2c(=O)n(C)c2ccccc32)cc1 (stereo unspecified)	0	-	0	0	0	-
Cc1cccc(CN2CCC(C(N)=O)CC2)c1	0	0	0	0	0	0
O=C1COc2ccc(C(=O)NC3CC3)cc2N1	0	0	0	0	0	0
CN(C(=O)c1cc2nc(-c3ccco3)cc(C(F)(F)F)n2n1)C1CCCCC1	0	0	0	56.2µM	0	0
CCCOc1ccc(-c2nn(-c3ccccc3)cc2C2NC(=O)NC(C)=C2C(=O)OC(C)C)cc1 (stereo unspecified)	?	-	0	0	0	-
CCC(C)NC(=O)CN1C(=O)c2cccc3cccc1c23 (stereo unspecified)	0	0	0	0	0	0
SMILES	BAZ2B block	Six1-Eya2 blk	JMJD2A Tudor inh	G9a block	HP1b chromo inh	CtBP-E1A inh
O=C(NC1CCCCCC1)C(=O)NC1CC1	?	0	0	-	0	0
COc1ccc2c(CC(=O)OCC(=O)Nc3ccc4c(c3)OCO4)coc2c1	?	0	20µM	?	?	0
Nc1c(C(=O)N/N=C/c2ccc(F)cc2)oc2nc(-c3ccccc3)cc(-c3ccco3)c12	0	0	0	28.2µM	0	0
O=C(CCCNC(=O)c1ccc(Cl)cc1)Nc1ncccc1O	?	0	0	0	0	0
CC(C)OC(=O)c1ccc(NCc2cc(O)ccc2O)cc1	-	0	4µM	-	40µM	0
O=C(NCc1n[nH]c(=S)n1-c1ccc(F)cc1)c1ccc(S(=O)(=O)N2CCCC2)cc1	0	0	28µM	?	0	0
CCOc1ccc(-n2ccnc2SCC(=O)Nc2nc3ccc(C)cc3s2)cc1	0	-	0	0	0	-
O=C(CSc1cccc2cccnc12)N/N=C/c1cccc(O)c1	0	0	0	0	0	-
CCCn1c(N)c(C(=O)CN(C)CC(=O)Nc2c(C)cc(C)cc2C)c(=O)[nH]c1=O	0	0	0	0	0	0
CCOc1cc(C(=O)Nc2cc3c(cc2N2CCCC2)n(C)c(=O)n3C)cc(OCC)c1OCC	89.1µM	0	0	-	0	0
CC(=O)Nc1ccc(S(=O)(=O)NCc2ccccn2)cc1	0	0	5.01µM	0	0	0
CCc1ccc(OCC(=O)Nc2ccc(Cl)c(-c3nc4ncccc4o3)c2)cc1	0	-	0	0	0	-
COC(=O)c1ccc(C2c3c(oc4ccccc4c3=O)C(=O)N2CCCN2CCOCC2)cc1 (stereo unspecified)	0	0	0	35.5µM	0	0
C=CCNc1nc(-c2ccc(OC)cc2OC)cs1	56µM	0	?	?	0	0
CCCCn1c(N)c(N(CCOC)C(=O)COC(=O)c2ccccc2NCCO)c(=O)[nH]c1=O	-	0	0	-	0	0
COc1ccc(CC2C(=O)OC(C)(C)OC2=O)cc1	0	0	35µM	40µM	0	0
COc1cccc(NC(=O)CSc2nc3n[nH]c(C)c3c(=N)n2-c2cccc(OC)c2)c1	?	?	0	0[12.7 µM]	0	?
O=C(CNC(=O)C1CCCCC1)OCC(=O)c1ccccc1	-	-	0	-	0	-
O=S(=O)(NCCN1CCOCC1)c1ccc(F)c(Cl)c1	0	0	14µM	0	0	0
Cc1ccc(CNc2ncnc3onc(-c4ccc(F)cc4)c23)cc1	0	-	0	0	0	-
COc1cccc(/C=N/NC(=O)C[n+]2ccccc2)c1O	18µM	-87	45µM	0	0	-88
Cc1c(C(=O)c2ccc(N(C)C)cc2)c2ccccn2c1CCC#N	?	0	?	45µM	?	0
CCCCNC(=O)CC(C(=O)N1CCc2ccccc21)n1ccnc1 (stereo unspecified)	0	0	0	0[12.7 µM]	0	0
CC1CCN(C(=S)c2ccccc2O)CC1	0	0	?	?	?	0
COc1ccc(NS(=O)(=O)c2cc3[nH]c(=O)c(=O)[nH]c3cc2C)cc1OC	79.4µM	-	0	0	0	-
COc1ccc(C2Nc3ccccc3NC3=C2C(=O)CC(C)(C)C3)cc1OC (stereo unspecified)	0	0	0	0	0	0
C=CCNC(=S)Nc1cccc2ccccc12	0	0	0	45µM	0	0
COc1ccc(-c2noc(N3CCC(C(=O)N(C)c4cc(Cl)ccc4OC)CC3)n2)cc1	0	-	0	0	0	-
